# PubChem BioAssay (Tox21)
# Several values for one entry are separate records, joined by “and”; a condition that tells them apart may be missing. Equal entries are not always repeated. Results filed as inconclusive are left out. A number with no mark means an inactive call. Activity calls are given as the source filed them. Calls follow the shape of the dose curve; as a rule, active = well fitted activation curve with a large enough effect in the repeat runs; inconclusive = weak or mixed curves; inactive = flat fitted curve, though single readings scatter.
# Experiment: A CellTox Green Cytotoxicity Assay to monitor cytotoxicity in HepG2 cells - 24 hour (AID 1224878); also: nearly all actives have a fitted effect of over 45% in size
# Details: CellTox Green fluorescence; series mostly up to 76.8 µM; cytotoxicity: at the top concentration
# From the text: National Center for Advancing Translational Sciences [NCATS]
# NIH Chemical Genomics Center [NCGC]
# U.S. Environmental Protection Agency [EPA]
# National Institutes of Environmental Health Sciences [NIEHS]
# National Toxicology Program [NTP]
# Cell-based models are critical for drug discovery. Determining the natural cytotoxic effects resulting from test compounds is an essential research activity. A CellTox Green Cytotoxicity Assay to monitor cytotoxicity in real time of continues cell culture during 40 hours of the compound treatment was used to screen Tox21 10K library compounds in HepG2 cells. CellTox Green Cytotoxicity Assay is a nonlytic, homogeneous, biofluorescent method to measure cytotoxicity in cell culture after experimental manipulation. The assay system uses a proprietary asymmetric cyanine dye that is excluded from viable cells but preferentially stains the dead cell's DNA. […] Viable cells produce no appreciable increases in fluorescence. Therefore, the fluorescence signal produced by the binding interaction with dead cell DNA is proportional to cytotoxicity.
# The mixture of HepG2 cell suspension and reagents were dispensed at 600cells/6 ul/well in 1536-well tissue culture treated black solid bottom plates using a Multidrop dispenser. After the assay plates were incubated at a 37 C/5% CO2 incubator for 5 hours, 23 nL of compounds dissolved in DMSO, positive and negative controls was transferred to the assay plate by a pintool work station. The plates were incubated at 37 C for 40 hours. The fluorescence intensity were measured at 0h, 8h, 16h, 24h, 32h and 40h time points using ViewLux plate reader during compound treatment.
# % is scaled to controls: 0 for no effect and ±100 for the full control effect; potency is read from the fitted curve at half-maximal effect.
Compound,cytotoxicity,Potency
CCCCCCCCCCCCCCCCCO,1.75% [at 15.8 µM],
CN(C)c1ccc(N=NS(=O)(=O)O)cc1,-6.66%,
c1cc2c3c(c1)ccc1cccc(c13)C2,1.7%,
CCN=C1C=CC(=C(c2ccc(N(CC)CC)cc2)c2ccc(N(CC)CC)cc2)c2ccccc21,,17.3 µM (active)
CC(=O)C=O,6.53%,
CCN1CCN(c2cc(-c3ccc(F)cc3)c3c(n2)CCCCCC3)CC1,24% [at 15.8 µM],
O=Cc1ccc(F)cc1,-10.5%,
CC1CCCCC1,-6.82%,
CCCCCCCCCCc1ccccc1,0.413%,
Oc1ccc(-c2ccc(O)cc2)cc1,7.64%,
O=CC1CC1,-6.38%,
CCOC(/C=C(\C)CCC=C(C)C)OCC,-8.44%,
Clc1cccnc1,1.08%,
Cc1cncc(C)c1,7.47%,
CCN=c1cc2oc3cc(NCC)c(C)cc3c(-c3ccccc3C(=O)OCC)c-2cc1C,,19.4 µM (active) and 5.49 µM (active)
CCCCCCCC/C=C\CCCCCCCC(=O)NCc1ccc(O)c(OC)c1,-0.58% [at 35.3 µM],
CCCCCCCC(=O)OCC,2.92%,
CC1CNCC(C)O1 (stereo not given),-12%,
C1CC(COCC2CO2)CCC1COCC1CO1 (stereo not given),-1.47%,
CCc1cccc(CC)c1NC(=O)C(=O)O,11.6%,

Compound,cytotoxicity,Potency
CN(C)CCCN1c2ccccc2Sc2ccc(C(F)(F)F)cc21,,23.9 µM (active)
Cn1cnc2ncnc(N)c21,-13.5% [at 35.3 µM],
CCCCCCCCCCCCCCCC,-3%,
C=C(c1ccc(C(=O)O)cc1)c1cc2c(cc1C)C(C)(C)CCC2(C)C,,38.9 µM (active)
CCCCCCOc1cc(C)c(O)c(C)c1C,,24.8 µM (active)
CCc1ccc(O)c(C(C)(C)C)c1,,38.9 µM (active)
CC1CCCNC1 (stereo not given),-3.2%,
C=CC(=C)CCC=C(C)C,-5.92%,
CCCCCCCOC(=O)c1ccccc1C(=O)OCCCCCCC,-5.21%,
OCCC(O)CO (stereo not given),28.5%,
CC1=C(/C=C/C(C)=C/C=C/C(C)=C\C=O)C(C)(C)CCC1,-0.546%,
CCN(CC)CCNc1ccc(CO)c2sc3ccccc3c(=O)c12,,16.9 µM (active)
CCc1c(Br)c(Br)c(Br)c(Br)c1Br,9.56%,
CN1CN(C)CN(C)C1,-7.15%,
O=C(O)CC(=O)O,7.08%,
ClC/C=C\CCl,-0.718%,
CCCCCCCCCC(=O)N(C)C,9.83%,
CC(C)(C)c1cc(/C=C2\SC(=N)NC2=O)cc(C(C)(C)C)c1O,,43.6 µM (active)
CCCCCCC(C)Nc1ccc(Nc2ccccc2)cc1 (stereo not given),16%,
CC(C)(C)c1n[nH]c(=O)n(N)c1=O,-10.5%,
